Data from PubChem BioAssay (Tox21).
Values without a mark were called inactive. Results filed as inconclusive are left out. Active and inactive are the calls of the source. Calls come from the whole dose curve; as a rule, active = well fitted curve in the direction sought with a large enough effect in the repeat runs; inconclusive = weak or mixed curves; inactive = no such curve, though single readings can be large; an effect the other way counts as inactive or inconclusive.

test: qHTS assay for small molecule disruptors of the mitochondrial membrane potential (AID 720635); conditions: HepG2 mitochondrial membrane potential, Mito-MPS dye ratio; series mostly up to 83.2 µM; ratio activity, negative = MMP loss: at the top concentration; note: potency is the fitted concentration of half-maximal effect
How it was run: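 HepG2 cells exposed to compound 1 hr at 37C, then Mito-MPS dye 30 min. Ratio read of aggregate (540/590 nm) versus monomer (490/535 nm) fluorescence.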
% is set by controls: 0 for no effect and ±100 for the full control effect.

Compound | Potency | ratio activity, negative = MMP loss
CCCCc1ccc2nc(NC(=O)OC)[nH]c2c1 | 0.254 µM (active) | 
CCC(=O)O[C@]1(C(=O)SCF)[C@H](C)C[C@H]2[C@@H]3C[C@H](F)C4=CC(=O)C=C[C@]4(C)[C@@]3(F)[C@@H](O)C[C@@]21C | 7.17 µM (active) | 
NCCCN1CCN(CCCN)CC1 |  | 12.8%
O=c1[nH]cnc2c1ncn2[C@@H]1O[C@H](CO)[C@@H](O)[C@H]1O |  | 21.9%
FC(F)(F)C(F)(F)C(F)(F)C(F)(F)C(F)(F)C(F)(F)C(F)(F)C(F)(F)Br |  | 6.33%

test: qHTS assay to test for compound auto fluorescence at 590 nm (red) in HepG2 cells (AID 720674); conditions: HepG2 autofluorescence, red 540/590 nm, 1 h; series mostly up to 91.3 µM; fluorescence, relative to Rose Bengal: at the top concentration
How it was run: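 Fluorescence at 590 nm emission following 540 nm excitation was recorded from HepG2 wells one hour after compound transfer, with DMSO-only wells as vehicle and Rose Bengal sodium equivalency as the scale.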

Compound | fluorescence, relative to Rose Bengal
Cc1cc(NS(=O)(=O)c2ccc(N)cc2)nc(C)n1 | -0.0028% [at 46 µM]
CN(C)C(=O)NC1(c2ccccc2)CCN(CCC[C@]2(c3ccc(Cl)c(Cl)c3)CCCN(C(=O)c3ccccc3)C2)CC1 | -0.128% [at 18.6 µM]
O=C(O)C(=O)Cc1c[nH]c2ccccc12 | -0.371%
CCCCNc1cc(C(=O)O)cc(S(N)(=O)=O)c1Oc1ccccc1 | -0.242% [at 18.6 µM]
NC(Cc1ccc(F)cc1)C(=O)O (centres undefined) | 0.0373% [at 3.72 µM]
CCCCOc1cc(C(=O)NCCN(CC)CC)c2ccccc2n1 | -0.403% [at 18.6 µM]
C[C@]12C(=O)OC(=O)[C@H]1[C@H]1C=C[C@@H]2C1 | 0.0015%
CCCCc1ccc2nc(NC(=O)OC)[nH]c2c1 | -0.46% [at 18.6 µM]
CCC1(C)NC(=O)NC1=O (centres undefined) | 0.104%
OCC(CBr)(CBr)CBr | 0.0016%
NNS(=O)(=O)c1ccc(Oc2ccc(S(=O)(=O)NN)cc2)cc1 | 0.171%
C=CCCC=C | -0.0212% [at 95.7 µM]
COc1cc(N)c(Cl)cc1C(=O)NC1CCN(Cc2ccccc2)CC1 | -0.629% [at 18.6 µM]
CCOC(=O)C1CC(=O)C(=C(O)C2CC2)C(=O)C1 (centres undefined) | -0.131%
OCCN(CCO)c1ccccc1 | 0.0251%
CC(CNC1CCCCC1)OC(=O)c1ccccc1 (centres undefined) | -0.352% [at 18.6 µM]
C[C@@H](N)C(=O)O | 0.339% [at 46 µM]
ICCc1ccccc1 | -0.327%

Compound | fluorescence, relative to Rose Bengal
Cc1cccc(C)c1NC(=O)CN1CCCCCC1 | -0.305% [at 46 µM]
O=S(=O)(O)C(F)(F)F | 0.208%
CCOC(=O)NCCC[Si](OCC)(OCC)OCC | -0.147%
CCN(CC)CCNC(=O)COc1ccc(Cl)cc1 | 0.407% [at 46 µM]
CCCN(CCC)C(=O)C(CCC(=O)O)NC(=O)c1ccccc1 (centres undefined) | -0.168% [at 46 µM]
Cc1ccc([N+](=O)[O-])cc1Cl | 0.242% [at 95.7 µM]
CCC(=O)O[C@]1(C(=O)SCF)[C@H](C)C[C@H]2[C@@H]3C[C@H](F)C4=CC(=O)C=C[C@]4(C)[C@@]3(F)[C@@H](O)C[C@@]21C | -0.521% [at 18.6 µM]
CCCCNCCCC | 0.211%
CC(=O)Nc1ccc(C)c(Cl)c1 | 0.228%
NCCCN1CCN(CCCN)CC1 | 0.111%
O=c1[nH]cnc2c1ncn2[C@@H]1O[C@H](CO)[C@@H](O)[C@H]1O | 0.0832% [at 46 µM]
FC(F)(F)C(F)(F)C(F)(F)C(F)(F)C(F)(F)C(F)(F)C(F)(F)C(F)(F)Br | 0.774% [at 46 µM]
C=CCCCCCCCCO | -0.003%
O=C(C(Cl)Cl)N1CCOC12CCCCC2 | -0.377%
CC1(C)S[C@@H]2[C@H](NC(=O)C(C(=O)O)c3ccccc3)C(=O)N2[C@H]1C(=O)O (some centres undefined) | -0.243% [at 46 µM]
CCCCCCCCCC#N | -0.106%
CCc1nnc(NS(=O)(=O)c2ccc(N)cc2)s1 | 0.117% [at 46 µM]

test: qHTS assay to test for compound auto fluorescence at 535 nm (green) in HepG2 cells (AID 720675); conditions: green autofluorescence 485/535 nm, 1 h; series mostly up to 91.3 µM; fluorescence, % of fluorescein control: at the top concentration

Compound | fluorescence, % of fluorescein control
Cc1cc(NS(=O)(=O)c2ccc(N)cc2)nc(C)n1 | -0.0868% [at 46 µM]
CN(C)C(=O)NC1(c2ccccc2)CCN(CCC[C@]2(c3ccc(Cl)c(Cl)c3)CCCN(C(=O)c3ccccc3)C2)CC1 | 0.0153% [at 18.6 µM]
O=C(O)C(=O)Cc1c[nH]c2ccccc12 | 0.0035%
CCCCNc1cc(C(=O)O)cc(S(N)(=O)=O)c1Oc1ccccc1 | 0.0391% [at 18.6 µM]
CCCCOc1cc(C(=O)NCCN(CC)CC)c2ccccc2n1 | 0.0079% [at 18.6 µM]
C[C@]12C(=O)OC(=O)[C@H]1[C@H]1C=C[C@@H]2C1 | -0.0002%
CCC1(C)NC(=O)NC1=O (centres undefined) | -0.0146%
OCC(CBr)(CBr)CBr | 0.0343%
NNS(=O)(=O)c1ccc(Oc2ccc(S(=O)(=O)NN)cc2)cc1 | 0.107%
C=CCCC=C | -0.0043% [at 95.7 µM]
COc1cc(N)c(Cl)cc1C(=O)NC1CCN(Cc2ccccc2)CC1 | 0.0143% [at 18.6 µM]
CCOC(=O)C1CC(=O)C(=C(O)C2CC2)C(=O)C1 (centres undefined) | -0.0988%
OCCN(CCO)c1ccccc1 | 0.0423%
CC(CNC1CCCCC1)OC(=O)c1ccccc1 (centres undefined) | 0.0399% [at 18.6 µM]
C[C@@H](N)C(=O)O | -0.0507% [at 46 µM]
ICCc1ccccc1 | 0.0712%
Cc1cccc(C)c1NC(=O)CN1CCCCCC1 | 0.0566% [at 46 µM]
O=S(=O)(O)C(F)(F)F | -0.0956%
CCOC(=O)NCCC[Si](OCC)(OCC)OCC | -0.0592%
CCN(CC)CCNC(=O)COc1ccc(Cl)cc1 | -0.0516% [at 46 µM]
CCCN(CCC)C(=O)C(CCC(=O)O)NC(=O)c1ccccc1 (centres undefined) | -0.0542% [at 46 µM]
Cc1ccc([N+](=O)[O-])cc1Cl | -0.181% [at 95.7 µM]
CCCCNCCCC | 0.0564%
CC(=O)Nc1ccc(C)c(Cl)c1 | -0.162%
C=CCCCCCCCCO | -0.0534%
O=C(C(Cl)Cl)N1CCOC12CCCCC2 | 0.0303%
CC1(C)S[C@@H]2[C@H](NC(=O)C(C(=O)O)c3ccccc3)C(=O)N2[C@H]1C(=O)O (some centres undefined) | 0.133% [at 46 µM]
CCCCCCCCCC#N | -0.007%
CCc1nnc(NS(=O)(=O)c2ccc(N)cc2)s1 | 0.0063% [at 46 µM]
